The text below walks through data of PubChem BioAssay (NCATS).

Molecules are shown by their SMILES. Results filed as inconclusive are left out. Calls of active or inactive are those of the source. The call rests on the fitted dose curve; in most records, active means well fitted inhibition curve with a large enough effect; inconclusive means small, poorly fitted or top-dose-only effect; inactive means flat fitted curve, though single readings scatter.

Holding throughout (assay): qHTS profiling for inhibitors of Plasmodium falciparum proliferation (AID 504749); further: nearly all actives have a fitted effect of over 60% in size
Holding throughout (conditions): P. falciparum in erythrocytes, SYBR Green DNA, 72 h; series mostly up to 28.7 µM
(In general: qHTS replaces the single test concentration by a dilution series.)

One assay relates to ATS95. An outline of the steps: (§1)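 Readout was DNA-dye fluorescence from lysed cultures, ex 485/em 535 nm. Parasitized red cells had grown 72 h with compound; data scaled between 0.29 uM artemisinin and DMSO wells and corrected using vehicle-only plates.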
The next assay deals with C2A. In outline: as §1
In the next assay the test system is CP185. In outline:
as §1

A further assay relates to CP191. In outline:
as §1

Another assay has as its system CP192. An outline of the steps: as §1
In another assay the test system is CP194. An outline of the steps: as §1
A further assay concerns CP201. An outline of the steps:
as §1

For the next assay, the system named is CP211. In outline: as §1
A further assay deals with CP203. An outline of the steps:
as §1

For the next assay, the system named is CP215. In outline:
as §1
Potency means the concentration at half of the fitted maximal effect.

`CC[N+](CC)(CC)CC`: the Potency entry in the assay with ATS95, in the assay on C2A, with CP185, in the assay on CP191, in the assay with CP192 and in the assay on CP194 was “inactive” each time. In addition, the Potency result with CP201 and in the assay with CP211 was “inactive” each time.
Turning to `COc1ccccc1N1CCNCC1`, the Potency entry in the assay with ATS95, in the assay on C2A, in the assay on CP185, in the assay with CP191, with CP192 and with CP194 was “inactive” in each case. For the same compound, the Potency result in the assay on CP201, in the assay on CP203, with CP211 and with CP215 was “inactive” in each case.
With `O=C1NCN(c2ccccc2)C12CCN(CC1COc3ccccc3O1)CC2` (stereo not drawn), the Potency entry in the assay on ATS95, in the assay with C2A, in the assay on CP185, in the assay on CP191, in the assay on CP192 and in the assay on CP194 was “inactive” each time. The Potency result in the assay on CP201, in the assay with CP211 and with CP215 was “inactive” in each case.
As for `CCC(COC(=O)c1cc(OC)c(OC)c(OC)c1)(c1ccccc1)N(C)C` (stereo not drawn), the Potency result with ATS95, with C2A, in the assay with CP185, in the assay with CP191, with CP192 and in the assay with CP194 was “inactive” in each case. In addition, the Potency entry in the assay with CP201, in the assay with CP203, in the assay with CP211 and with CP215 was “inactive” each time.
As for `CC(=O)[C@H]1CC[C@H]2[C@@H]3CC[C@H]4C[C@](C)(O)CC[C@]4(C)[C@H]3CC[C@]12C`, the Potency result with ATS95, in the assay on C2A, in the assay on CP185, with CP191, with CP192 and in the assay on CP194 was “inactive” in each case. In addition, the Potency entry with CP201, in the assay with CP211 and in the assay on CP215 was “inactive” throughout.
Consider `NCC1(CC(=O)O)CCCCC1`, for which the Potency entry in the assay on ATS95, in the assay with C2A, in the assay with CP185, with CP191, in the assay with CP192 and in the assay on CP194 was “inactive” throughout. For the same compound, the Potency result in the assay with CP201, in the assay on CP211 and in the assay with CP215 was “inactive” each time.
As for `O=P1(NCCCl)OCCCN1CCCl` (stereo not drawn), the Potency result with ATS95, in the assay on C2A, with CP185, in the assay on CP191, in the assay with CP192 and in the assay on CP194 was “inactive” in each case. Besides, the Potency entry with CP201, in the assay with CP211 and in the assay on CP215 was “inactive” in each case.
`CC(C)(C)CC(C)(C)c1ccc(O)cc1`: the Potency result in the assay on ATS95, in the assay on C2A, in the assay with CP185, in the assay on CP191, in the assay with CP192 and with CP194 was “inactive” each time. The Potency entry in the assay with CP201, in the assay on CP211 and in the assay with CP215 was “inactive” each time.
In the case of `CCN(CC)CCOC(=O)C(O)(c1ccccc1)c1ccccc1`, the Potency result in the assay on ATS95, in the assay on C2A, in the assay on CP185, with CP191, in the assay on CP192 and in the assay with CP194 was “inactive” in each case. Further, the Potency result in the assay with CP201 and with CP211 was “inactive” throughout.
For the compound `Nc1ccncc1`, the Potency result in the assay on ATS95, in the assay on C2A, in the assay on CP185, with CP191, in the assay on CP192 and in the assay on CP194 was “inactive” in each case. In addition, the Potency entry with CP201, with CP203, in the assay on CP211 and with CP215 was “inactive” each time.
Consider `CC1OC(C)OC(C)O1` (stereo not drawn), for which the Potency result in the assay on ATS95, with C2A, in the assay on CP185, in the assay with CP191, with CP192 and in the assay with CP194 was “inactive” in each case. Moreover, the Potency result in the assay with CP201, in the assay with CP211 and with CP215 was “inactive” throughout.
On to `Cc1ncc(CNC(=O)N(CCCl)N=O)c(N)n1`, for which the Potency result with ATS95, in the assay with C2A, with CP185, in the assay on CP191, with CP192 and with CP194 was “inactive” each time. Besides, the Potency result in the assay on CP201, in the assay on CP203, in the assay with CP211 and with CP215 was “inactive” throughout.
Consider `O=C(O)c1ccc2[nH]cc(CCCCN3CC=C(c4ccccc4)CC3)c2c1`, for which the Potency entry in the assay on ATS95, with C2A, in the assay on CP185, with CP191, in the assay on CP192 and in the assay on CP194 was “inactive” each time. Further, the Potency entry with CP201, in the assay with CP211 and with CP215 was “inactive” in each case.
Regarding `N#CC(C#N)=Cc1ccc(O)c(O)c1`, the Potency entry in the assay with ATS95, in the assay on C2A, in the assay with CP185, in the assay on CP192, in the assay with CP194 and in the assay with CP201 was “inactive” in each case. Further, the Potency entry in the assay with CP211 was “inactive”.
Consider `CCC1(C2=NCCN2)Cc2ccccc2O1` (stereo not drawn), for which the Potency in the assay on ATS95 was 8.91 µM (active); with CP185 it was 10 µM (active). Moreover, in the assay with CP192, the Potency result was “inactive”.
With `O=c1[nH]c2ccccc2n1C1CCN(CCCC(c2ccc(F)cc2)c2ccc(F)cc2)CC1`, the Potency result in the assay on ATS95, in the assay on C2A, in the assay on CP185, in the assay with CP192, in the assay with CP201 and with CP203 was “inactive” throughout. Moreover, the Potency with CP215 was 13.5 µM (active).
`N[C@@H](Cc1ccc(N(CCCl)CCCl)cc1)C(=O)O`: the Potency entry with CP192, with CP201, in the assay on CP203, in the assay on CP211 and in the assay on CP215 was “inactive” in each case.
As for `Oc1cc(Cl)ccc1Oc1ccc(Cl)cc1Cl`, the Potency was 10 µM (active) in the assay with ATS95; 11.2 µM (active) in the assay on CP191; 12 µM (active) in the assay with CP192; 13.5 µM (active) in the assay with CP194; 13.5 µM (active) with CP215.
In the case of `FC(F)(F)c1cccc(C2=CCN(CCc3ccc4ccccc4c3)CC2)c1`, the Potency entry in the assay on ATS95, in the assay on C2A, in the assay with CP185, in the assay on CP192, in the assay on CP194 and with CP201 was “inactive” throughout. Also, the Potency entry with CP203, with CP211 and in the assay on CP215 was “inactive” in each case.
As to `CCCC1CCCCN1` (stereo not drawn), the Potency entry in the assay with ATS95, in the assay on C2A, in the assay with CP185, in the assay on CP191, in the assay on CP192 and in the assay with CP194 was “inactive” throughout. In addition, the Potency result in the assay with CP201 and in the assay with CP215 was “inactive” in each case.
`CCN(CC)CCN1C(=O)CN=C(c2ccccc2F)c2cc(Cl)ccc21`: the Potency entry with C2A, in the assay on CP191, with CP192, in the assay on CP201 and in the assay on CP215 was “inactive” throughout.
Regarding `Cc1cccc(C)c1NC1=NCCCS1`, the Potency result with C2A, in the assay on CP191 and in the assay on CP192 was “inactive” in each case.
`CC(CCc1ccccc1)NC(C)C(O)c1ccc(O)cc1` (stereo not drawn): the Potency entry with CP185, in the assay on CP191 and in the assay with CP192 was “inactive” in each case.
Consider `NN=C(N)N`, for which the Potency result in the assay on ATS95, in the assay with C2A, in the assay on CP185, in the assay on CP191, with CP192 and in the assay on CP194 was “inactive” each time. Also, the Potency entry in the assay on CP201, in the assay with CP211 and in the assay on CP215 was “inactive” each time.
For `Cc1ccc(S(=O)(=O)N[C@@H](CCCCN)C(=O)CCl)cc1`, the Potency with C2A was 11.2 µM (active); in the assay on CP191, 8.91 µM (active). The Potency result in the assay with CP192, in the assay on CP201, with CP203, in the assay on CP211 and with CP215 was “inactive” throughout.
Regarding `Cc1ccc(-c2nc3ccc(C)cn3c2CC(=O)N(C)C)cc1`, the Potency entry with ATS95, in the assay with C2A, with CP185, in the assay with CP192, in the assay with CP194 and in the assay with CP201 was “inactive” in each case. Also, the Potency entry in the assay with CP203, in the assay on CP211 and in the assay on CP215 was “inactive” each time.
On to `CCOC(=O)C1(c2ccccc2)CCN(CCC(C#N)(c2ccccc2)c2ccccc2)CC1`, for which the Potency was 3.55 µM (active) in the assay with ATS95; 3.55 µM (active) in the assay with C2A; 3.16 µM (active) with CP185; 3.16 µM (active) in the assay on CP191; 4.78 µM (active) in the assay with CP192; 4.26 µM (active) in the assay with CP201. Also, the results for the Potency with CP203 and in the assay on CP215 were 4.78 µM (active) and 4.26 µM (active), respectively.
In the case of `O=[N+]([O-])c1cc([As](=O)(O)O)ccc1O`, in the assay with CP191, the Potency is 3.16 µM (active).
